# Data reported in the supplement of paper PMC6992640.
# ± gives the standard deviation of the averaged measurements.
# Assays:
# Assay in all cases: cell viability (% of vehicle); higher = less cytotoxic
# Details in all cases: 10 µM; 72 h
# HCI01 = tested on: HCI01 (cells of a triple-negative basal-like breast cancer xenograft)
# HCI03 = tested on: HCI03 (cells of an ER-positive luminal breast cancer xenograft)
# HCI09 = tested on: HCI09 (cells of a triple-negative luminal androgen receptor type breast cancer xenograft)
# HCI11 = tested on: HCI11 (cells of an ER-positive luminal breast cancer xenograft)
# HCI13 = tested on: HCI13 (cells of an ER-positive luminal breast cancer xenograft)
# HCI16 = tested on: HCI16 (cells of a triple-negative basal-like breast cancer xenograft)
# UCD52 = tested on: UCD52 (cells of a triple-negative basal-like breast cancer xenograft)
# WHIM2 = tested on: WHIM2 (cells of a triple-negative basal-like breast cancer xenograft)
# WHIM30 = tested on: WHIM30 (cells of a triple-negative basal-like breast cancer xenograft)
# 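Also: PDX cells carrying CMV promoter-driven luciferase, viability read as total photon flux per second by IVIS imaging following D-luciferin, vehicle control 0.1% DMSO.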
smiles,measurement,setting,value
CC(C)(C)NC(=O)C1CCC2C3CCC4NC(=O)C=CC4(C)C3CCC12C (configuration not stated) [Finasteride],cell viability,HCI01,136 ± 20
same,cell viability,HCI03,115
same,cell viability,HCI09,103 ± 8.5
same,cell viability,HCI11,125
same,cell viability,HCI13,96.2 ± 4.9
same,cell viability,HCI16,99.8
same,cell viability,UCD52,81.1 ± 1.1
same,cell viability,WHIM2,94 ± 1.5
same,cell viability,WHIM30,156 ± 18
CCC(C)(C)c1ccc(CC(C)CN2CC(C)OC(C)C2)cc1.Cl (configuration not stated) [Amorolfine HCl],cell viability,HCI01,66.7 ± 39
same,cell viability,HCI03,129
same,cell viability,HCI09,88.4 ± 9.1
same,cell viability,HCI11,83.8
same,cell viability,HCI13,119 ± 36
same,cell viability,HCI16,119
same,cell viability,UCD52,58.3 ± 5.5
same,cell viability,WHIM2,64.5 ± 32
same,cell viability,WHIM30,166 ± 9.2
NC(CC(=O)N1CCn2c(nnc2C(F)(F)F)C1)Cc1cc(F)c(F)cc1F.O.O=P(=O)OO.[HH] (configuration not stated) [Sitagliptin phosphate monohydrate],cell viability,HCI01,134 ± 15
same,cell viability,HCI03,154
same,cell viability,HCI09,94.1 ± 15
same,cell viability,HCI11,131
same,cell viability,HCI13,135 ± 37
same,cell viability,HCI16,135
same,cell viability,UCD52,120 ± 3.7
same,cell viability,WHIM2,115.8 ± 0.55
same,cell viability,WHIM30,144 ± 14
O=C(O)CSCC(=O)NC1CCSC1=O (configuration not stated) [Erdosteine],cell viability,HCI01,105 ± 12
same,cell viability,HCI03,125
same,cell viability,HCI09,108 ± 27
same,cell viability,HCI11,108
same,cell viability,HCI13,87.3 ± 5.8
same,cell viability,HCI16,134
same,cell viability,UCD52,94.1 ± 8.3
same,cell viability,WHIM2,119 ± 33
same,cell viability,WHIM30,177 ± 44
COc1cc2c(cc1OC)CN(CCc1ccc(NC(=O)c3cccc4c(=O)c5cccc(OC)c5[nH]c34)cc1)CC2 [Elacridar],cell viability,HCI01,111.7 ± 0.54
same,cell viability,HCI03,71.7
same,cell viability,HCI09,71.7 ± 33
same,cell viability,HCI11,101
same,cell viability,HCI13,113 ± 35
same,cell viability,HCI16,97.7
same,cell viability,UCD52,63.7 ± 5.6
same,cell viability,WHIM2,48.2 ± 22
same,cell viability,WHIM30,89.9 ± 0.9
CC1(C)SC2C(NC(=O)Cc3ccccc3)C(=O)N2C1C(=O)[O-].[Na+] (configuration not stated) [Penicillin G Sodium],cell viability,HCI01,170 ± 78
same,cell viability,HCI03,105
same,cell viability,HCI09,91.8 ± 20
same,cell viability,HCI11,105
same,cell viability,HCI13,70.7 ± 9.5
same,cell viability,HCI16,111
same,cell viability,UCD52,99.7 ± 20
same,cell viability,WHIM2,108 ± 14
same,cell viability,WHIM30,109 ± 5.6
C[N+](C)(C)CC(=O)[O-] [Betaine],cell viability,HCI01,107 ± 33
same,cell viability,HCI03,140
same,cell viability,HCI09,103 ± 12
same,cell viability,HCI11,90.7
same,cell viability,HCI13,140 ± 1.5
same,cell viability,HCI16,116
same,cell viability,UCD52,106 ± 5.9
same,cell viability,WHIM2,99.7 ± 16
same,cell viability,WHIM30,90 ± 12
CC(=O)OC1CCC2(C)C(=CCC3C2CCC2(C)C(c4cccnc4)=CCC32)C1 (configuration not stated) [Abiraterone acetate],cell viability,HCI01,96.7 ± 14
same,cell viability,HCI03,87.6
same,cell viability,HCI09,65.8 ± 28
same,cell viability,HCI11,88.7
same,cell viability,HCI13,68 ± 12
same,cell viability,HCI16,98
same,cell viability,UCD52,62.6 ± 1.9
same,cell viability,WHIM2,95.5 ± 20
same,cell viability,WHIM30,117 ± 51
CCN(CCO)CCCOc1ccc2c(Nc3cc(CC(=O)Nc4cccc(F)c4)[nH]n3)ncnc2c1 [Barasertib (AZD1152-HQPA)],cell viability,HCI01,136 ± 22
same,cell viability,HCI03,118
same,cell viability,HCI09,79.2 ± 6.8
same,cell viability,HCI11,91.5
same,cell viability,HCI13,97.3 ± 5.7
same,cell viability,HCI16,143
same,cell viability,UCD52,107 ± 20
same,cell viability,WHIM2,89.4 ± 4
same,cell viability,WHIM30,131 ± 0.53
CCN(CC)CCOC(=O)C1(C2CCCCC2)CCCCC1.Cl [Dicyclomine HCl],cell viability,HCI01,126 ± 7.2
same,cell viability,HCI03,123
same,cell viability,HCI09,102 ± 11
same,cell viability,HCI11,99.7
same,cell viability,HCI13,90.1 ± 10
same,cell viability,HCI16,141
same,cell viability,UCD52,68.6 ± 1.9
same,cell viability,WHIM2,104 ± 1.9
same,cell viability,WHIM30,117 ± 2.5
Cl.Cl.OCCOCCN1CCN(C(c2ccccc2)c2ccc(Cl)cc2)CC1 (configuration not stated) [Hydroxyzine 2HCl],cell viability,HCI01,169 ± 3.3
same,cell viability,HCI03,99.9
same,cell viability,HCI09,112 ± 5.6
same,cell viability,HCI11,117
same,cell viability,HCI13,85.42 ± 0.6
same,cell viability,HCI16,128
same,cell viability,UCD52,76.48 ± 0.64
same,cell viability,WHIM2,97.2 ± 2.3
same,cell viability,WHIM30,140 ± 23
CC1(C)SC2C(NC(=O)C(NC(=O)N3CCN(S(C)(=O)=O)C3=O)c3ccccc3)C(=O)N2C1C(=O)O.[Na] (configuration not stated) [Mezlocillin Sodium],cell viability,HCI01,143 ± 62
same,cell viability,HCI03,142
same,cell viability,HCI09,104 ± 10
same,cell viability,HCI11,102
same,cell viability,HCI13,89.7 ± 3.6
same,cell viability,HCI16,123
same,cell viability,UCD52,105 ± 1.2
same,cell viability,WHIM2,107 ± 20
same,cell viability,WHIM30,103 ± 9.4
O=C1CCc2ccc(OCCCCN3CCN(c4cccc(Cl)c4Cl)CC3)cc2N1 [Aripiprazole],cell viability,HCI01,105 ± 16
same,cell viability,HCI03,127
same,cell viability,HCI09,73.6 ± 6.5
same,cell viability,HCI11,82
same,cell viability,HCI13,73.33 ± 0.076
same,cell viability,HCI16,127
same,cell viability,UCD52,73.9 ± 8.9
same,cell viability,WHIM2,104 ± 6.5
same,cell viability,WHIM30,122 ± 3.3
COc1ccc(-n2nc(C(N)=O)c3c2C(=O)N(c2ccc(N4CCCCC4=O)cc2)CC3)cc1 [Apixaban],cell viability,HCI01,100.8 ± 0.64
same,cell viability,HCI03,113
same,cell viability,HCI09,93.5 ± 17
same,cell viability,HCI11,173
same,cell viability,HCI13,149 ± 8.9
same,cell viability,HCI16,82.4
same,cell viability,UCD52,90.7 ± 6.2
same,cell viability,WHIM2,97.6 ± 8.3
same,cell viability,WHIM30,85.2 ± 14
CO[C@H]1/C=C/O[C@@]2(C)Oc3c(C)c(O)c4c(c3C2=O)C(=O)/C(=C/NN2CCN(C)CC2)C(=C4O)NC(=O)/C(C)=C/C=C/[C@H](C)[C@H](O)[C@@H](C)[C@@H](O)[C@@H](C)[C@H](OC(C)=O)[C@@H]1C [Rifampin],cell viability,HCI01,86.5 ± 29
same,cell viability,HCI03,133
same,cell viability,HCI09,85.8 ± 2.5
same,cell viability,HCI11,94.5
same,cell viability,HCI13,108 ± 16
same,cell viability,HCI16,145
same,cell viability,UCD52,82.91 ± 0.51
same,cell viability,WHIM2,64 ± 0.77
same,cell viability,WHIM30,94.88 ± 0.76
O=C(NCCN1CCOCC1)c1ccc(Cl)cc1,cell viability,HCI01,129.4 ± 0.71
same,cell viability,HCI03,171
same,cell viability,HCI09,114 ± 22
same,cell viability,HCI11,113
same,cell viability,HCI13,102 ± 2.1
same,cell viability,HCI16,110
same,cell viability,UCD52,109 ± 8.9
same,cell viability,WHIM2,111 ± 16
same,cell viability,WHIM30,138 ± 4
OC[C@@H](O)[C@@H](O)[C@H](O)[C@@H](O)CO [D-Sorbitol],cell viability,HCI01,96 ± 11
same,cell viability,HCI03,118
same,cell viability,HCI09,107 ± 21
same,cell viability,HCI11,91.5
same,cell viability,HCI13,109 ± 4.5
same,cell viability,HCI16,120
same,cell viability,UCD52,96.3 ± 8
same,cell viability,WHIM2,103 ± 2.6
same,cell viability,WHIM30,120 ± 21
CN(C)CCN1C(=O)c2cccc3cc(N)cc(c23)C1=O [Amonafide],cell viability,HCI01,103 ± 4
same,cell viability,HCI03,69.4
same,cell viability,HCI09,42.7 ± 14
same,cell viability,HCI11,90.4
same,cell viability,HCI13,64.7 ± 3.1
same,cell viability,HCI16,196
same,cell viability,UCD52,138 ± 26
same,cell viability,WHIM2,55.5 ± 5.5
same,cell viability,WHIM30,78.5 ± 1.6
